D1 agonist: human D1 receptor agonism; P21728; HEK293 T-REx D1 cells, calcium flux, agonist mode; AID 504660; 360,000 compounds, 1% hits; activation, % at 2 µM; in the data active = activation above about 30%; note: 0% is about no effect
Target sequence (P21728 whole entry, looked up): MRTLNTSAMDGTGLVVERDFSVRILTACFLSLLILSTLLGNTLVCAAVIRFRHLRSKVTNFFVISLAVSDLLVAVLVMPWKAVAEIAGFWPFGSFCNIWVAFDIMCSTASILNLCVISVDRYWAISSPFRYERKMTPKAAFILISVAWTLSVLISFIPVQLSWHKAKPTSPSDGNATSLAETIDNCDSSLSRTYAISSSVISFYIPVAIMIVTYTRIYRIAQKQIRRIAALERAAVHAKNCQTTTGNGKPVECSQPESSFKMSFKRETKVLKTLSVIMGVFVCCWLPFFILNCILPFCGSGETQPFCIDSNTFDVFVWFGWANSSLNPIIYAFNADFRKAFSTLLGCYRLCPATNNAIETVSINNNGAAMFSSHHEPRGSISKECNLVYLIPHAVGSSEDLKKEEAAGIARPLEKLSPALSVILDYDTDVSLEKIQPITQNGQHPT
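Agonism was scored from calcium flux recorded over 180 s (1 read/s) after pintool compound addition, following a 10-cycle baseline. Cells were inducible force-coupled HEK293 TREx D1, plated overnight at 30 C and loaded with no-wash calcium dye.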
D1 antag: antagonists of human D1 dopamine receptor; activity change, negative = inhibition, % at 10 µM; 360,000 compounds, 3.2% hits; HEK293 TREx D1 cells, calcium flux, dopamine EC80; stronger effect = lower value; P21728; AID 504652; in the data active = activity change below about -30%; note: % is set by controls: 0 for no effect and ±100 for the full control effect
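Compound effects on dopamine-evoked calcium signalling were measured in tetracycline-induced HEK293 Trex D1 cells. Dopamine at EC80 followed a 180 s compound pre-read, and fluorescence was tracked kinetically for 180 s more.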
GALK inh: inhibitors of human galactokinase. 270,000 compounds, 0.007% hits. AID 1868. Purified GALK, Kinase-Glo residual ATP luminescence. P51570. Potency, µM (highest dose often 57.5 µM), for the others: at the top dose activity change, negative = inhibition, hits mostly inhibitors; note: potency is the fitted concentration of half-maximal effect; % is set by controls: 0 for no effect and ±100 for the full control effect
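Compounds were pin-transferred into ATP buffer (35 uM final), then GALK plus galactose (5 nM, 100 uM final) was added. After 1 h at room temperature, Kinase-Glo Plus was added and luminescence read after 10 min.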
D1 potentiator: potentiators of human D1 dopamine receptor; P21728; 360,000 compounds, 0.036% hits; HEK293 TREx D1 cells, calcium flux, dopamine EC20 potentiation; potentiation, % at 10 µM; AID 504651; in the data active = potentiation above about 30%; note: 0% is about no effect
Eya2 inh: inhibitors of human Eya2 phosphatase activity | O00167 | recombinant Eya2, OMFP fluorescence dephosphorylation (OMFP is methylfluorescein phosphate) | Potency, µM (top dose mostly 76.9 µM), without a hit: top-dose activity, negative = inhibition, usual class: inhibitors | 330,000 compounds, 0.006% hits | AID 488837; note: potency is the fitted concentration of half-maximal effect; % is set by controls: 0 for no effect and ±100 for the full control effect
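Eya2 (0.2 uM) preincubated 10 min at ambient with compound, then OMFP substrate added at 50 uM; 10 min reaction in 50 mM HEPES pH 7.5, 50 mM NaCl, 5 uM MgCl2, 0.05% BSA, 1 mM DTT. Fluorescence read at Ex 485/Em 525 nm.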
USP2a inh: USP2a (human) protease inhibition. USP2 core, Ub-CHOP2 coupled fluorogenic reporter, 485/531. Potency, µM (doses to about 38.3 µM), for the others: at the highest dose activity change, negative = inhibition, usual class: inhibitors. 330,000 compounds, 0.01% hits. AID 463254;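 note: potency is the fitted concentration of half-maximal effect; plate controls were DMSO wells for no effect and full inhibition by NEM control for full effect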
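USP2 core (10nM final) preincubated 30min RT with compound in 20mM Tris-HCl pH 8.0, 2mM CaCl2, 2mM beta-mercaptoethanol, 0.05% CHAPS; 25nM Ub-CHOP2 plus 25nM reporter substrate added, fluorescence (Ex485/Em531) read after 60min.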
The depositor's hits bear a star; ! = not active in a repeat; [ ] = another dose, or the depositor's remark. An excerpt weighted towards active compounds, which were near 3.9% of everything screened. Unless noted, calls come from the whole dose curve; as a rule, active = well fitted inhibition curve with a large enough effect; inconclusive = small, poorly fitted or top-dose-only effect, or effect the other way; inactive = flat fitted curve, though single readings scatter.

How did COc1ccc(CCN2C(=O)c3[nH]nc(-c4ccccc4O)c3C2c2ccc(OC)c(OC)c2)cc1 (stereo not drawn) do in these assays?
D1 agonist: 2; D1 antag: -2; D1 potentiator: 2

Results for COc1cccc(C(c2sc3nc(-c4ccco4)nn3c2O)N2CCC3(CC2)OCCO3)c1 (stereo not drawn) ?
D1 agonist: -3; D1 potentiator: -2

What do the screens show for `Oc1[nH]c2ccccc2c1N=NC(=S)NCCc1ccccc1`?
D1 agonist: 4; D1 antag: -30*; D1 potentiator: -12; Eya2 inh: -20%; USP2a inh: -1%

Results for Cc1ccc(NC(=O)CSc2nnc(COc3ccc(Cl)cc3)o2)c(C)c1 ?
D1 agonist: 1; D1 antag: -5; D1 potentiator: -3

Results for CCCCCOc1ccc(NC(=O)C2OC3OC(C)(C)OC3C3OC(C)(C)OC23)cc1 (stereo not drawn) ?
D1 agonist: 2; D1 antag: 18; GALK inh: 0%; D1 potentiator: 2; Eya2 inh: -10%; USP2a inh: 5%

Results for Cc1ccc(NC(=O)CSc2nc3nccnc3c(=O)n2CCc2c[nH]c3ccccc23)c(C)c1 ?
D1 agonist: 0; D1 antag: 14; D1 potentiator: -5

What do the screens show for `COc1cccc(/C=N/NC(=O)c2ccc(N(C)S(=O)(=O)c3ccccc3)cc2)c1OC`?
D1 agonist: 3; D1 antag: -36*; GALK inh: -1%; D1 potentiator: 0; Eya2 inh: -3%; USP2a inh: 2%

What do the screens show for `O=C(CSC(=S)N1CCCC1)N1CCN(S(=O)(=O)c2cccc([N+](=O)[O-])c2)CC1`?
D1 agonist: 5; D1 antag: -33*; GALK inh: -6%; D1 potentiator: -5; Eya2 inh: 4%; USP2a inh: 1%

Results for CCn1cc(C(=O)N2CCN(c3cccc(Cl)c3)CC2)c2cc(OC)c(OC)cc2c1=O ?
D1 agonist: 4; D1 antag: -53*!; GALK inh: 1%; D1 potentiator: 0; Eya2 inh: -9%; USP2a inh: -2%

How did O=C(O)COc1ccc(C(=O)c2ccccc2)cc1 do in these assays?
D1 agonist: 6; D1 antag: -30*; GALK inh: -3%; D1 potentiator: -2; Eya2 inh: 7%; USP2a inh: 8%

How did CS(=O)(=O)N(CC(=O)NCCSC1CCCCC1)c1ccccc1 do in these assays?
D1 agonist: 0; D1 antag: -9; GALK inh: 7%; D1 potentiator: 3; Eya2 inh: 5%; USP2a inh: 0%

What do the screens show for `COc1ccc(/C=C/C(=O)Nc2cccc(C(C)=O)c2)cc1`?
D1 agonist: 4; D1 antag: -40*; GALK inh: 3%; D1 potentiator: -4; Eya2 inh: -2%; USP2a inh: 1%

What do the screens show for `CCc1ccc(NC(=S)NC2CC3CCCC(C2)N3Cc2cccs2)cc1` (stereo not drawn)?
D1 agonist: 4; D1 antag: -81*; GALK inh: -2%; D1 potentiator: -11; Eya2 inh: inconclusive; USP2a inh: -5%

What do the screens show for `CCc1ccc(OC(C)C(=O)Nc2c(C(=O)c3ccccc3)oc3ccccc23)cc1` (stereo not drawn)?
D1 agonist: 7; D1 antag: -1; D1 potentiator: -5

How did Cc1ccc2c(c1)[C@@H]1CN(C)CC[C@@H]1N2S(=O)(=O)c1ccc(F)cc1 do in these assays?
D1 agonist: 7; D1 antag: -3; GALK inh: -1%; D1 potentiator: -10; Eya2 inh: -1%; USP2a inh: 0%

What do the screens show for `CNC[C@H](O)c1cccc(O)c1`?
D1 agonist: 1; D1 antag: -73*; GALK inh: -1%; D1 potentiator: -6; Eya2 inh: 3%; USP2a inh: 3%

Results for CCn1c(=O)c2cc(C(=O)NCCc3ccc(OC)c(OC)c3)sc2c2ccccc21 ?
D1 agonist: 1; D1 antag: 2; D1 potentiator: -2

What do the screens show for `CCOc1ccc2nc(N3CCCC(C(=O)NCc4ccc(OC)cc4)C3)sc2c1` (stereo not drawn)?
D1 agonist: -1; D1 antag: 4; D1 potentiator: -4

How did O=S(=O)(c1ccccc1)N1CCN(c2ccnc3cc(Cl)ccc23)CC1 do in these assays?
D1 agonist: 7; D1 antag: -41*; GALK inh: -1%; D1 potentiator: 10; Eya2 inh: -8%; USP2a inh: -6%

How did COc1ccc(C2NC(=O)c3ccccc3N2)cc1OC (stereo not drawn) do in these assays?
D1 agonist: 2; D1 antag: -8; GALK inh: 1%; D1 potentiator: 3; Eya2 inh: 14%; USP2a inh: -1%

How did COc1cccc(-c2cn3c(n2)sc2cc(C(=O)NCCCc4ccccc4)ccc23)c1 do in these assays?
D1 agonist: 4; D1 antag: -34*; D1 potentiator: 3

How did Cc1ccccc1CN1C(=O)c2ccccc2S(=O)c2ccc(C(=O)N3CCOCC3)cc21 (stereo not drawn) do in these assays?
D1 agonist: 0; D1 antag: 7; D1 potentiator: -3

What do the screens show for `O=S(=O)(Nc1ccccc1F)c1cccc(NC(=S)NCCN2CCOCC2)c1`?
Eya2 inh: 1%; USP2a inh: -1%

What do the screens show for `CCCc1ccc(Oc2c(-c3ccc(O)c(C)c3O)n[nH]c2C)cc1`?
D1 agonist: 35*; D1 antag: 8; GALK inh: -5%; D1 potentiator: -4; Eya2 inh: -12%; USP2a inh: -4%

Results for O=C(NCCCNc1ccc(C(F)(F)F)cc1[N+](=O)[O-])c1cc(F)c(F)cc1Cl ?
D1 agonist: 16; D1 antag: -43*; GALK inh: 3%; D1 potentiator: -5; Eya2 inh: 12%; USP2a inh: -9%

Results for O=C(Nc1ccc2c(c1)OCCO2)c1ccc(NC(=O)C2CCCO2)cc1 (stereo not drawn) ?
D1 agonist: 1; D1 antag: -49*; GALK inh: -2%; D1 potentiator: -6; Eya2 inh: 12%; USP2a inh: 2%

Results for Cc1ccc(NC(=O)c2ccccc2NS(=O)(=O)c2ccc(Cl)s2)cc1 ?
D1 agonist: 26; D1 antag: -44*; GALK inh: -4%; D1 potentiator: 0; Eya2 inh: 2%; USP2a inh: -6%

What do the screens show for `Cn1cc(SCC(=O)Nc2ccc3c(c2)OCO3)c2ccccc21`?
D1 agonist: 10; D1 antag: -35*; GALK inh: 1%; Eya2 inh: -25%; USP2a inh: 1%

How did CC1(C)CC(=O)C(N=Nc2ccc(F)cc2)=C(O)C1 do in these assays?
D1 agonist: 3; D1 antag: -42*; GALK inh: -1%; D1 potentiator: -5; Eya2 inh: 1%; USP2a inh: -9%
